Reference: PubChem BioAssay (NCI)
Compounds without any hit were thinned out: in the full panel of roughly 83,000, 20% have a hit.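 Results are percent growth after 48 hours of single-concentration exposure. 100 means growth as in untreated cells, lower positive values show inhibition; negative values down to -100 show cell death.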 The source made the active and inactive calls. Rule for the calls: active = growth percent below 10; inactive = the rest.

Experiments:
Assay in all cases: NCI-60 one-dose screen, 48 h (100 = growth as untreated, 0 = no growth, -100 = all killed)
Settings in all cases: 10 µM unless noted
NCI-H23 lung = test system: NCI-H23 lung
NCI-H226 lung = test system: NCI-H226 lung
NCI-H322M lung = test system: NCI-H322M lung
HOP-62 NSCLC = test system: HOP-62 NSCLC
NCI-H460 lung = test system: NCI-H460 lung
HOP-92 NSCLC = test system: HOP-92 NSCLC
NCI-H522 lung = test system: NCI-H522 lung
A549/ATCC NSCLC = test system: A549/ATCC NSCLC
786-0 renal = test system: 786-0 renal
COLO 205 colon = test system: COLO 205 colon
DU-145 prostate = test system: DU-145 prostate
K-562 leukemia = test system: K-562 leukemia
MALME-3M melanoma = test system: MALME-3M melanoma
MDA-MB-231 breast = test system: MDA-MB-231 breast
RXF 393 renal = test system: RXF 393 renal
SF-268 CNS = test system: SF-268 CNS
SF-295 CNS = test system: SF-295 CNS
SF-539 CNS = test system: SF-539 CNS
UACC-257 melanoma = test system: UACC-257 melanoma
M14 melanoma = test system: M14 melanoma

Measured: growth

O=[N+]([O-])c1ccc2[nH]c3nccc(NCc4cccc(Cl)c4)c3c2c1
inactive: NCI-H23 lung 82.3% | NCI-H226 lung 83.9% | NCI-H322M lung 77.8% | HOP-62 NSCLC 10.8% | NCI-H460 lung 26.8% | HOP-92 NSCLC 92.5% | NCI-H522 lung 50.3% | A549/ATCC NSCLC 58.8% | 786-0 renal 76.4% | COLO 205 colon 68.1% | DU-145 prostate 64.6% | K-562 leukemia 79.4% | MALME-3M melanoma 46.4% | MDA-MB-231 breast 80.2% | RXF 393 renal 66.4% | SF-268 CNS 46.1% | SF-295 CNS 67.3% | SF-539 CNS 71.1% | UACC-257 melanoma 85.5% | M14 melanoma 83.4%

C=CCOc1ccc(/C=C2\SC(=S)N(CCc3ccc(O)cc3)C2=O)cc1
active: HOP-92 NSCLC -2.76%
inactive: NCI-H23 lung 104% | NCI-H226 lung 91.6% | NCI-H322M lung 95.2% | HOP-62 NSCLC 106% | NCI-H460 lung 97.4% | NCI-H522 lung 11% | A549/ATCC NSCLC 88.8% | 786-0 renal 100% | COLO 205 colon 114% | DU-145 prostate 98.3% | K-562 leukemia 62.1% | MALME-3M melanoma 101% | MDA-MB-231 breast 90.2% | RXF 393 renal 114% | SF-268 CNS 91.4% | SF-295 CNS 91.1% | SF-539 CNS 82.7% | UACC-257 melanoma 92.6% | M14 melanoma 103%

Cn1cc2c(=O)nc3c(-c4nc5ccccc5[nH]4)n[nH]n3c2n1
active: NCI-H522 lung -44.5%
inactive: NCI-H23 lung 78.6% | NCI-H226 lung 96.4% | NCI-H322M lung 91.8% | HOP-62 NSCLC 73% | NCI-H460 lung 81.9% | HOP-92 NSCLC 83.6% | A549/ATCC NSCLC 79.2% | 786-0 renal 80.7% | COLO 205 colon 114% | DU-145 prostate 71.8% | K-562 leukemia 61.1% | MALME-3M melanoma 74.1% | MDA-MB-231 breast 100% | RXF 393 renal 78.1% | SF-268 CNS 74.2% | SF-295 CNS 106% | SF-539 CNS 97% | UACC-257 melanoma 72.9% | M14 melanoma 75.8%

N=C(N)c1ccc(-c2ccc(-c3ccc(F)cc3)s2)nc1
inactive: NCI-H23 lung 81.8% | NCI-H226 lung 72.1% | NCI-H322M lung 66% | HOP-62 NSCLC 80.5% | HOP-92 NSCLC 69.8% | NCI-H522 lung 64% | A549/ATCC NSCLC 59.1% | 786-0 renal 88.7% | DU-145 prostate 81.5% | MALME-3M melanoma 89.5% | MDA-MB-231 breast 57.1% | RXF 393 renal 80.1% | SF-268 CNS 87.6% | SF-295 CNS 79.5% | SF-539 CNS 79.6% | UACC-257 melanoma 93% | M14 melanoma 76.1%
active: NCI-H460 lung -13.2% | COLO 205 colon -46.7% | K-562 leukemia 0.099%
